VP16 counter: VP16 counterscreen qHTS for inhibitors of ROR gamma transcriptional activity; 310,000 tested, 3.5% active; Drosophila S2 Gal4-VP16 UAS-luciferase, luminescence, 20 h; Potency, µM (highest dose often 53.6 µM), hits mostly inhibitors;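 note: Gal4-VP16 expression switched on by copper sulfate through the metallothionein promoter; nearly all actives have a fitted effect of over 50% in size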
RORgamma inh: qHTS for inhibitors of ROR gamma transcriptional activity | Nuclear receptor ROR-gamma (Mus musculus), P51450 | Drosophila S2 Gal4-RORgamma UAS-luciferase reporter, 20 h | Potency, µM (top dose mostly 53.6 µM), most hits filed as inhibitors | 310,000 tested, 5.4% active; note: nearly all actives have a fitted effect of over 60% in size
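Drosophila S2 cells stably expressing Gal4-DBD/mouse RORγ fusion under metallothionein promoter plus UAS-luciferase; compound 1 h, then 700 uM CuSO4 induction for 20 h at ambient temperature; inhibition read as reduced luminescence.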
ELG1 DNA repair: qHTS screen for small molecules that inhibit ELG1-dependent DNA repair in human embryonic kidney (HEK293T) cells expressing luciferase-tagged ELG1; HEK293T ELG1-luciferase reporter, luminescence, 16 h; DNA damage induced by 5-fluorouridine; Potency, µM (highest dose often 46.1 µM), hits mostly inhibitors; AID 504467, 2011; 330,000 tested, 2.3% active; note: nearly all actives have a fitted effect of over 55% in size
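Step one: seed 2,000 cells per well. Step two: pin-transfer compound or DMSO alongside 5-fluorouridine. Step three: incubate 16 hr, 37 °C, 5% CO2. Step four: add ONE-Glo, wait 30 min, read luminescence.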
Coupling enz: qHTS Assay for Inhibitors of Fructose-1,6-bisphosphate Aldolase from Giardia Lamblia: Coupling assay counterscreen; coupling enzyme system counterscreen, AmpLite Red fluorescence; activity change, negative = inhibition, % at 58.2 µM, hits read low; 290,000 tested, 0.67% active; in the data active = activity change below about -30%
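Coupling enzymes only (glyceraldehyde-3-phosphate) + compound, at 57.5 uM final, 10 min RT; add substrate/coupling/AmpLite Red mix, 20 min RT; fluorescence ex 525/em 598 nm. Actives flag coupling-system interference.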
TSHR antag: Antagonists of the Thyroid Stimulating Hormone Receptor: HTS campaign; Thyrotropin receptor (Homo sapiens), P16473; TSHR-expressing cells, TSH-stimulated cAMP HTRF, 2 h; hits give low values; activity change, negative = inhibition, % at 11.5 µM; 330,000 tested, 0.2% active; AID 504810, 2011;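 active = activity change below a set negative limit, meaning inhibition stronger than a set level, cut at about -70% in these data; inconclusive = activity change between two set negative limits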
Target sequence (P16473 whole entry, looked up): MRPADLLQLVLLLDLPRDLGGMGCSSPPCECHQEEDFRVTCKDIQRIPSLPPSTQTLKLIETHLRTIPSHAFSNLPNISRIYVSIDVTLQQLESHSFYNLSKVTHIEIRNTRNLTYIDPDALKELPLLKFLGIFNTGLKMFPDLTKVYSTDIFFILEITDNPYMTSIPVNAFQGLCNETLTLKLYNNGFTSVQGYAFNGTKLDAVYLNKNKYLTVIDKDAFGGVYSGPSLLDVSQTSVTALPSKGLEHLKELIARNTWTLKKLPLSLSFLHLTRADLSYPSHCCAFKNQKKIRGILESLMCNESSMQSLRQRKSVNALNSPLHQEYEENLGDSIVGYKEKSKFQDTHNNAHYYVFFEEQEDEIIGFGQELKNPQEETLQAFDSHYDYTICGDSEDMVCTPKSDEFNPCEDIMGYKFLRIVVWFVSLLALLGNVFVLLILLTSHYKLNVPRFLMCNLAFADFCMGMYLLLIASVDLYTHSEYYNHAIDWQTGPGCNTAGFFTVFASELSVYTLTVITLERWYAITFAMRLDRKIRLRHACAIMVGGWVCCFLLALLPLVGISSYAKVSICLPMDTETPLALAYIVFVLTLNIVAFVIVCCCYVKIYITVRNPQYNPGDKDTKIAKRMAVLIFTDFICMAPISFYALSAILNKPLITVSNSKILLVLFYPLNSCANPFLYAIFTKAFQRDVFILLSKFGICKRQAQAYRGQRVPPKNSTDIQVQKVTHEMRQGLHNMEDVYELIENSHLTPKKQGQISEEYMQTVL
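Freshly harvested TSHR cells receive pin-tooled compound, then EC80 TSH at 4nM final. After 2 hours at 37 deg C, antibody in lysis buffer and cAMP-d2 are added; 30 minutes at ambient temperature precede the HTRF read.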
Of the large screens only hits and unclear results are named; the others gave an inactive call; ! = repeats disagree. A selection: hits, their analogues and other compounds. The true share with any hit is near 8%. Unless noted, calls come from the whole dose curve; as a rule, active = well fitted curve in the direction sought with a large enough effect; inconclusive = small, poorly fitted or top-dose-only effect, or another doubt; inactive = no such curve, though single readings can be large; an effect the other way counts as inactive or inconclusive.

S=c1[nH]ncn1NCc1ccc(Cl)cc1Cl	VP16 counter inconclusive, RORgamma inh 6.31µM
Cc1ccc(S(C)(=O)=O)cc1C(=O)Nc1cccc(S(=O)(=O)N2CCCCCC2)c1	ELG1 DNA repair 12µM (no result: VP16 counter, RORgamma inh, Coupling enz)
O=C(Nc1nccs1)c1cc([N+](=O)[O-])ccc1Cl	none (no result: VP16 counter, RORgamma inh)
CC(=O)N(C)c1ccc(N=Cc2c(O)ccc3ccccc23)cc1	VP16 counter inconclusive, RORgamma inh 11.2µM, ELG1 DNA repair inconclusive
COc1ccccc1C(=O)Nc1nnc(S(=O)(=O)N(C)Cc2ccccc2)s1	ELG1 DNA repair inconclusive (no result: Coupling enz)
COc1ccccc1NS(=O)(=O)c1ccc(Br)s1	none
CN(C)c1ccc(/C=C2\CCC/C(=C\c3ccccc3)C2=O)cc1	ELG1 DNA repair inconclusive
COC(=O)N(/C=C/c1ccc(OC)cc1)CCc1ccc(OC)c(OC)c1	none (no result: ELG1 DNA repair, TSHR antag)
CCOc1ccc(C(=O)NC(=S)Nc2ncccc2C)cc1[N+](=O)[O-]	ELG1 DNA repair inconclusive
Cc1noc(-c2ccc(Cl)cc2)c1C(=O)O/N=C(\N)c1ccc(C(C)(C)C)cc1	VP16 counter 7.9µM, RORgamma inh 7.1µM, ELG1 DNA repair inconclusive
O=C(N/C(=C/C=C/c1ccccc1)C(=O)N1CCCCC1)c1ccc([N+](=O)[O-])cc1	ELG1 DNA repair 23µM
COc1ccc(CCNC(=O)c2cc(S(=O)(=O)N3CCC4(CC3)OCCO4)ccc2F)cc1OC	ELG1 DNA repair 9.2µM
COCCCn1c(-c2ccc(Cl)cc2)n[nH]c1=S	VP16 counter 13µM, RORgamma inh 18µM
Cc1cccc(NC(=S)NC(C)(C)CC(C)(C)C)c1	VP16 counter 8.91µM, RORgamma inh 2.24µM, ELG1 DNA repair inconclusive
COc1c(/C=N/NC(=O)[C@H]2C[C@@H]2c2ccccc2)c(CCN(C)C(C)=O)cc2c1OCO2	ELG1 DNA repair 13µM
CCCCn1nnc(NC(=S)NC(=O)c2ccc(-c3cccc(Cl)c3Cl)o2)n1	VP16 counter 1.12µM, RORgamma inh 1.26µM
Cc1nn(-c2ccccn2)c2c1C(=O)C(Br)CC2 (stereo not given)	Coupling enz -64
Cc1cccc(C#Cc2ccccc2)n1	VP16 counter inconclusive, RORgamma inh 14.1µM, ELG1 DNA repair inconclusive
COc1cccc(Oc2cn[nH]c2-c2ccc(OC)cc2O)c1	VP16 counter 12.6µM, RORgamma inh 7.08µM, ELG1 DNA repair inconclusive
Cc1onc(-c2ccccc2Cl)c1C(=O)Nc1ccc(F)c(F)c1	none
Cc1ccc(-n2c(-c3cnccn3)n[nH]c2=S)cc1	RORgamma inh inconclusive
O=C(CCNC(=O)N1CCn2c1nc1ccccc12)NCc1ccccc1Cl	ELG1 DNA repair inconclusive
Cc1cc(C)cc(NC(=S)NCCN(C2CCCCC2)C2CCCC2)c1	RORgamma inh 4.5µM
Cc1ccc2nc(-c3ccc(N)cc3)sc2c1	VP16 counter 10µM, RORgamma inh 4.5µM, ELG1 DNA repair inconclusive
Cc1nn(-c2nc3ccccc3[nH]2)c(N)c1-c1ccc(Cl)cc1	VP16 counter 3.16µM, RORgamma inh 1.26µM, ELG1 DNA repair inconclusive
CCc1ccc2c(c1)cc(CN(C(=S)Nc1cccc(C)c1)C1CC1)c1nnnn12	RORgamma inh 6.3µM
CN(C(=O)Cn1nc(Cl)ccc1=O)C1CCCN(Cc2ccccc2F)C1 (stereo not given)	none (no result: Coupling enz)
CCOC(=O)c1[nH]c(C)c(C(=O)OCC)c1C	ELG1 DNA repair inconclusive
Cc1cccc(Nc2nc(N)nc(CCl)n2)c1C	VP16 counter inconclusive, RORgamma inh inconclusive, ELG1 DNA repair 9.2µM
S=C(NCc1ccccc1)Nc1ccncc1	VP16 counter 14µM
NC(=O)CSc1nnc(-c2ccccc2F)n1C1CC1	none
COn1c2c(c3c4nonc4ccc31)CCCC2	Coupling enz -43
Cc1cc(C)c2oc(-c3ccc(C)c(NC(=S)NC(=O)/C=C/c4ccco4)c3)nc2c1	VP16 counter 1.4µM, RORgamma inh 0.25µM
CCOc1ccc(C(=O)COC(=O)Cn2cnc3c2c(=O)n(C)c(=O)n3C)cc1	none (no result: VP16 counter, RORgamma inh, Coupling enz)
Cc1ccc(OCC(=O)Nc2cccc(S(=O)(=O)N3CCCCCC3)c2)cc1C	none (no result: VP16 counter, RORgamma inh, Coupling enz)
COCCn1c(=O)cnc2cnc(Nc3cccc(OC)c3)nc21	VP16 counter inconclusive (no result: ELG1 DNA repair, TSHR antag)
Cc1csc(N/N=C/c2c(F)cccc2Cl)n1	VP16 counter inconclusive, RORgamma inh inconclusive, ELG1 DNA repair inconclusive
Cn1cc(-c2nc3cnc(N4CCNCC4)nc3n(C3CC3)c2=O)c2ccccc21	VP16 counter inconclusive, RORgamma inh inconclusive (no result: ELG1 DNA repair, TSHR antag)
COc1cc2[nH]c(=S)nc(NCc3ccccc3)c2cc1OC	VP16 counter inconclusive, RORgamma inh 7.1µM
CC(=O)c1ccc(N2CCN(C(=O)c3ccc4c(=O)n(-c5ccccc5)c(=O)[nH]c4c3)CC2)cc1	VP16 counter inconclusive, RORgamma inh inconclusive, ELG1 DNA repair 23µM
COCC(=O)N1CCC2(CC1)CN(c1cccc(-c3ccccc3)c1)C2	none (no result: ELG1 DNA repair, TSHR antag)
CC1=C(C(=O)Nc2ccccc2C(=O)NC2CCC(C)CC2)SCCO1 (stereo not given)	ELG1 DNA repair inconclusive (no result: Coupling enz)
Cc1ccc(C(=O)CSc2nnnn2C(C)C)c(C)c1	VP16 counter 13µM, RORgamma inh 11µM, ELG1 DNA repair inconclusive
Cc1cc(OCCn2ccnc2)cc(C(C)C)c1	none
COc1ccccc1N1CCN(C(=O)CSc2nc3ccccc3[nH]2)CC1	RORgamma inh inconclusive, ELG1 DNA repair inconclusive
C[C@H]1COC(=O)[C@H](Cc2ccccc2)NC(=O)[C@@H](C)COC(=O)[C@H](Cc2ccccc2)NC1=O	none (no result: ELG1 DNA repair, TSHR antag)
O=C(NCCO)c1ccc2nc(-c3ccco3)c(-c3ccco3)nc2c1	Coupling enz -47
CCc1ccc(NC(=O)Nc2cccc(OC)c2)cc1	VP16 counter inconclusive, ELG1 DNA repair inconclusive
CCOC(=O)CSc1nc2sc(C)c(C)c2c(=O)[nH]1	ELG1 DNA repair inconclusive
CC(/C=C/c1ccccc1)=N\Nc1nc2c(c(=O)[nH]c(=O)n2C)n1CCO	none
O=C(CCC1CCCN(C(=O)COc2ccccc2)C1)N1CCN(c2ccccn2)CC1 (stereo not given)	ELG1 DNA repair 20.6µM

Screens deposited in PubChem by National Center for Advancing Translational Sciences (NCATS).
